Assay [1] deals with Human papillomavirus type 1a protein E7 (residues 44-93). Kind of assay: HPV1a E7 fragment binders on microarrays, primary screen, biochemical, small-molecule microarray, residues 44-93, 635 nm fluorescence (AID 1108).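 Also: E7 fragment applied at 1 µg/mL in TBST for 1 h at 4 C; score combines spot fluorescence with its signal to noise ratio.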 To be noted: small-molecule microarray binding, fluorescence 635 nm; higher = more signal.
Assay [2] can be described thus: modulators of HCV replicon luciferase signal, primary screen, HCV replication inhibitor project, Huh7 cells, luciferase reporter (AID 1109).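 Also: huh7 hepatoma cells harbouring a luciferase neomycin HCV replicon reporter; luciferase luminescence as measure of HCV replicon replication; test concentration not given here.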 To be noted: 48 h, higher = more signal.
Assay [3] addresses Left-right determination factor 2 (Homo sapiens) (UniProt O00292). The assay is described as follows: LEFTY2 binders on small-molecule microarrays, primary screen, biochemical, small-molecule microarray, 635 nm fluorescence scan (AID 1110). The settings on record: LEFTY2 binding, higher = more signal.
The target of assay [4] is Calmodulin-1 (Homo sapiens) (UniProt P0DP23). Kind of assay: CALM1 binders on microarrays, EGTA buffer, profiling panel, biochemical, small-molecule microarray, Cy5-labelled CALM1 (AID 1111).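 Also: labelled calmodulin applied in Tris saline Tween buffer holding calcium plus EGTA and DTT.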 The settings on record: Cy5-CALM1 binding fluorescence, higher = more signal.
The target is the same in assay [5]. Kind of assay: calcium-bound CALM1 binders on microarrays, profiling panel, artefact control for SMM control-protein annotation, biochemical, small-molecule microarray, Cy5-labelled CALM1, plus calcium (AID 1112).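 Also: score merges spot fluorescence with signal to noise from triplicate slides.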 The settings on record: Cy5-CALM1 binding fluorescence, higher = more signal.
Assay [6] in a line: small-molecule microarray binders of probe aWnt5a, primary screen, biochemical, biotinylated probe, 635/667 nm fluorescence (AID 1113).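 Also: score merges 667 nm fluorescence intensity with signal-to-noise per printed feature.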 The settings on record: higher = more signal.
Assay [7] can be described thus: small-molecule microarray binders of probe aShh, primary screen, biochemical, biotinylated probe, 635/667 nm fluorescence (AID 1114).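 Also: probe is biotin-labelled aShh protein from a stem cell growth factor screen; measures binding of labelled protein to compounds printed on the slide; score merges feature fluorescence at 667 nm with signal-to-noise.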 The settings on record: higher = more signal.
Assay [8] can be described thus: small-molecule microarray binders of probe aNog, primary screen, biochemical, biotinylated probe, 635/667 nm fluorescence (AID 1115).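 Also: probe is biotinylated aNog protein used at 0.15 µg/mL for 1 h at 4 C; z-score combines 667 nm fluorescence of each spot with its signal to noise.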 To be noted: higher = more signal.
Assay [9] concerns the target Torsin-1A-interacting protein 1 (Homo sapiens) (UniProt Q5JTV8). Kind of assay: LAP1 binders from COS7 cell lysate, primary screen, small-molecule microarray, 635/667 nm fluorescence (AID 1116). The settings on record: COS7-hLAP1 lysate binding, 635 nm fluorescence, higher = more signal.
The target of assay [10] is Alpha-bungarotoxin (Bungarus multicinctus) (UniProt P60615). The assay is described as follows: alpha-bungarotoxin binders on microarray, profiling panel, artefact control for SMM control protein annotation, biochemical, small-molecule microarray, Alexa647 label, 635/667 nm fluorescence (AID 1117). To be noted: alpha-BTX-A647 binding fluorescence, higher = more signal.

17 compounds from PubChem BioAssay can be followed below.

Chain of Alpha-bungarotoxin (Bungarus multicinctus) (P60615 whole entry, looked up): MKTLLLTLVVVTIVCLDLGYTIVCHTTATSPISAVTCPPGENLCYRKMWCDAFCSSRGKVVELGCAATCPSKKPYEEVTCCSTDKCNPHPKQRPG
Chain of Left-right determination factor 2 (Homo sapiens) (O00292 whole entry, looked up): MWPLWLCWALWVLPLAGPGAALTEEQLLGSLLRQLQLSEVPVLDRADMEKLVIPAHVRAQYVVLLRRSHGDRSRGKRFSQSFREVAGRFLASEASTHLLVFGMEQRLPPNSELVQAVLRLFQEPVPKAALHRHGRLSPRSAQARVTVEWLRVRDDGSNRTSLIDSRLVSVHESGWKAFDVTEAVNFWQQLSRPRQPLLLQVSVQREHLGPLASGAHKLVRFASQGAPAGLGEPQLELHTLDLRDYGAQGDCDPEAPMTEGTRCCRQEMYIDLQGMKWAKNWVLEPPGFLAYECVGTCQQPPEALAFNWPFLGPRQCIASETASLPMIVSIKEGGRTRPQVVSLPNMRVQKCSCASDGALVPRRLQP
Chain of Torsin-1A-interacting protein 1 (Homo sapiens) (Q5JTV8 whole entry, looked up): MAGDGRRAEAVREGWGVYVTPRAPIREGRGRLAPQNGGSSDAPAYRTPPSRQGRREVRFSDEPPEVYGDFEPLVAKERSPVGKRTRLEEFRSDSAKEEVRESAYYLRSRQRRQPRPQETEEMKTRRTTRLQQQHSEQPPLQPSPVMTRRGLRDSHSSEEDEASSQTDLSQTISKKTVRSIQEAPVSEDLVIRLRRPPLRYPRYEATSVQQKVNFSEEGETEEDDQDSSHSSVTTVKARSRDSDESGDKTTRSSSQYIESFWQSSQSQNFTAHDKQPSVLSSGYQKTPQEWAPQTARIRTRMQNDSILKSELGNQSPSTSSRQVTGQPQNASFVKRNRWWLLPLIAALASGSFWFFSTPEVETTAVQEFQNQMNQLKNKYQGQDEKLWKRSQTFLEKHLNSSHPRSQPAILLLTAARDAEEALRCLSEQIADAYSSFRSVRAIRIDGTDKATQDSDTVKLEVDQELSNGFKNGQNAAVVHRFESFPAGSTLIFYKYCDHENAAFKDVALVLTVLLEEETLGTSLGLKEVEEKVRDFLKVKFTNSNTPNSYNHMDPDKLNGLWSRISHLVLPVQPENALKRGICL

Consider `COCCOC(=O)N1C(=O)[C@@]2(c3cc(C#Cc4ccc(OC)cc4)ccc31)[C@H](C(=O)N1CCCCCCC1)[C@H]1C(=O)O[C@H](c3ccccc3)[C@H](c3ccccc3)N1[C@@H]2c1ccc(OCCO)cc1`, for which the composite z-score in assay [1] was determined as 0.114; in assay [3], 1.47; in assay [4], 1.88; in [5], 1.2; in assay [6] it was 0.543; in [7], 2.15. Moreover, the results for the composite z-score in [8], in [9] and in assay [10] were 2.9, 2.98 and 1.14, respectively. Further, the z-score in assay [2] is -1.7.

Take `C=CCNC(=O)[C@H]1[C@@H]2C(=O)O[C@@H](c3ccccc3)[C@@H](c3ccccc3)N2[C@@H](c2ccc(OCCO)cc2)[C@]12C(=O)N(C(=O)OCCOC)c1ccccc12`: the composite z-score was 0.379 in assay [1]; 0.666 in [3]; 1.06 in assay [4]; 0.0523 in [5]; -0.14 in assay [6]; -0.0056 in assay [7]. For the same compound, the composite z-score was -0.0681 in assay [8], 0.985 in assay [9] and 1.66 in assay [10]. The compound further had a z-score in [2] of -1.49.

As for `O=C1c2ccccc2[C@](Cc2ccccc2I)(C(=O)NC2CC2)[C@H](c2ccc(CO)cc2)N1Cc1ccccc1`, the composite z-score was 0.742 in assay [1]; -0.346 in assay [3]; 0.438 in assay [4]; 0.0099 in [5]; -0.101 in assay [6]; 0.234 in [7]. In addition, the composite z-score in [8] is 0.099; in [9], 0.711; in [10] it was 0.832. Besides, the z-score in [2] is -0.701.

Consider `COCCCNC(=O)C1N=C(c2ccc(OCCCO)cc2)N(c2ccccc2)O1` (stereo not given), for which the composite z-score in assay [1] was 1.41; in [3] it was 0.382; in assay [4] it was 1.08; in assay [5], 0.131; in assay [6], -0.0286; in assay [7], -0.0035. Also, the results for the composite z-score in assay [8], in assay [9] and in assay [10] were 0.752, 0.477 and 0.649, respectively. Besides, the z-score in [2] is -1.46.

Take `O=C(NCc1ccccc1)[C@@H]1c2ccccc2C(=O)N(CC23CC4CC(CC(C4)C2)C3)[C@H]1c1ccc(CO)cc1`: the composite z-score in [1] is 1.36; in [3], 0.567; in assay [4], 0.237; in [5], -0.831; in assay [6] it was -0.0957; in [7] it was -0.0337. In addition, the composite z-score in assay [8] was -0.584; in assay [9], 0.575; in [10], 0.645. The z-score in assay [2] is -1.96.

In the case of `C=C(COC)/C(=C/C[C@H](OC(=O)c1ccncc1)c1ccc(OCCO)cc1)c1cnc2ccccc2c1`, the composite z-score in assay [1] was 1.46; in assay [3] it was 1.07; in assay [4] it was 0.447; in [5], -0.669; in [6], 0.0328; in [7], 0.171. Further, the composite z-score in assay [8] is -0.456; in assay [9], 0.78; in [10], 2.8. Moreover, the z-score in [2] was -1.63.

For the compound `COC(=O)c1c(CC[C@@H](CO)NC(=O)N[C@H](Cn2cc(Cc3ccccc3)nn2)C(C)C)oc(C(C)=O)c1C(=O)OC`, the composite z-score is 0.712 in assay [1]; 0.637 in assay [3]; -0.279 in assay [4]; -0.573 in assay [5]; -0.18 in assay [6]; 0.288 in assay [7]. Further, the results for the composite z-score in assay [8], in assay [9] and in assay [10] were -0.143, 0.223 and 0.882, respectively. Besides, the z-score in [2] was -0.0084.

Regarding `CN1C(=O)C2C=CC(C(O)c3ccc(-c4ccccc4)s3)N(N(c3ccccc3)c3ccccc3)C2C1=O` (stereo not given), the composite z-score in assay [1] was 0.761; in assay [3] it was -0.18; in assay [4], 0.906; in assay [5] it was 0.405; in [6], 0.0324; in assay [7], -0.0813. Moreover, the composite z-score came to 1.44 in [8], 0.397 in assay [9] and 1.37 in [10]. Besides, in [2], the z-score is 0.339.

Take `COc1ccc([Si](C)(C)[C@H]2[C@H](CCO)O[C@@]3(C(=O)N(C)c4c(Br)cc(C)cc43)[C@@H]2C)cc1`: the composite z-score in [1] was -0.122; in [3], 0.304; in assay [4], 0.388; in assay [5], 0.204; in [6], -0.0944; in assay [7] it was -0.138. Moreover, the composite z-score in assay [8] worked out at 0.474; in assay [9], 0.269; in assay [10] it was 0.541. This compound gave a z-score in [2] of -5.23.

Take `CO[C@H]1O[C@H](CO)[C@@H](OC(=O)Nc2ccc(Br)cc2)[C@H](OC(=O)c2cc3ccccc3[nH]2)[C@H]1OC(=O)c1cc2ccccc2[nH]1`: the composite z-score in assay [1] was 0.823; in assay [3], -0.132; in assay [4] it was 1.87; in assay [5] it was 0.14; in assay [6], 0.0775; in assay [7] it was -0.262. For the same compound, the composite z-score in [8] was found to be 0.121; in assay [9], 0.926; in [10], 0.353. This compound also gave a z-score in [2] of -3.51.

As for `COc1ccc([Si](C)(C)[C@H]2[C@H](CC(=O)N3CCC[C@H]3CO)O[C@@]3(C(=O)N(Cc4cccc(N5C(=O)c6cccc7cccc5c67)c4)c4ccccc43)[C@@H]2C)cc1`, the composite z-score in assay [1] is 1.34; in assay [3] it was 0.758; in assay [4] it was 0.681; in assay [5], -0.0975; in assay [6], 0.0775; in [7] it was -0.196. For the same compound, the results for the composite z-score in assay [8], in assay [9] and in [10] were 1.02, 0.582 and 1.56, respectively. The z-score in [2] is -3.12.

Consider `COc1ccc(COC2OC[C@]3(C)[C@H]4C5=C(CN3C(=O)OC(C)(C)C)[C@H](C)C(CO)C(CO)C5CC[C@@H]24)cc1` (stereo not given in full), for which the composite z-score in [1] was 1.27; in assay [3], -0.877; in assay [4], 1.44; in assay [5], 0.86; in [6], 0.0118; in assay [7], 0.202. In addition, the composite z-score came out at 0.97 in [8], 1.17 in assay [9] and 0.608 in assay [10]. Moreover, in assay [2], the z-score is -0.355.

In the case of `C#CCN(CC1=CCCCC1)[C@H](c1ccccc1Br)[C@@H](O)Cc1ccccc1`, the composite z-score in [1] is -0.0413; in assay [3], -1.07; in [4] it was -0.929; in assay [5], -0.568; in assay [6], -0.118; in [7], 0.108. In addition, the composite z-score in assay [8] is -0.368; in assay [9], 0.632; in assay [10], 0.92. In addition, the z-score in assay [2] is -2.33.

With `N#Cc1ccc(NN2C(C(O)c3c(F)cccc3Cl)C=CC3C(=O)N(c4ccccc4)C(=O)C32)cc1` (stereo not given), the composite z-score in [1] was 1.47; in assay [3] it was 0.21; in [4], 2.51; in assay [5] it was 1.07; in [6] it was 0.0724; in [7] it was -0.195. In addition, the composite z-score came out at 1.65 in assay [8], 2.65 in assay [9] and 1.59 in assay [10]. In assay [2], this compound showed a z-score of -0.57.

Consider `O=C(NCc1ccccc1)[C@@]1(Cc2ccccc2)N=C(c2ccc(OCCCO)cc2)O[C@H]1c1ccccc1`, for which the composite z-score in assay [1] was 1.11; in assay [3], -0.699; in assay [4], 2.36; in [5] it was 1.09; in assay [6], 0.055; in assay [7], -0.181. In addition, the composite z-score worked out at 1.36 in assay [8], 2.02 in assay [9] and 1.1 in [10]. This compound also registered a z-score in [2] of -2.57.

Take `CN1C(=O)C2C=CC(C(O)C3CC=CCC3)N(NC(=O)OC(C)(C)C)C2C1=O` (stereo not given): the composite z-score is 0.696 in [1]; 0.46 in [3]; 2.3 in assay [4]; 0.785 in assay [5]; -0.0539 in [6]; -0.195 in [7]. The figures for the composite z-score in assay [8], in [9] and in [10] were 0.55, 1.84 and 1.3, respectively. Also, in [2], the z-score was -0.0017.

For the compound `COCC(=C=CC[C@H](O)c1ccccc1OCCO)C[C@H](O)c1cc(Cl)cc(Cl)c1O`, the composite z-score in assay [1] is 1.31; in [3], 0.223; in assay [4], 0.068; in [5] it was -0.596; in [6], 0.0357; in assay [7], 0.207. Further, the composite z-score worked out at 0.464 in assay [8], 0.743 in assay [9] and 1.08 in assay [10]. Also, in [2], the z-score was -4.43.
